Assay results from PubChem BioAssay (NCATS).
Inconclusive results are not listed. Calls of active or inactive are those of the source. Calls follow the shape of the dose curve; as a rule, active = well fitted curve in the direction sought with a large enough effect; inconclusive = small, poorly fitted or top-dose-only effect, or another doubt; inactive = no such curve, though single readings can be large; an effect the other way counts as inactive or inconclusive.

How the values were obtained:
[1] = qHTS for activators of dead-cell proteases activity screened against the NCATS CANVASS Library (AID 1347392);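 also: luminescence from protease leaking out of membrane-damaged cells cleaving impermeant substrate; 0% is about no effect; rising signal means more cytotoxicity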
Procedure, shortened: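 HepG2 cells, 2000/well, attached 18 h at 37C, then exposed to compounds (11-point qHTS) for 5 h. Dead-cell protease release read as luminescence from cell-impermeant AAF-aminoluciferin substrate after 15 min at room temperature.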

[2] = Vero-766 cells viability qHTS against the NCATS CANVASS Library: Counterscreen for Zika virus inhibition assay (AID 1347394); also: series mostly up to about 46 µM; % is scaled to controls: 0 for no effect and ±100 for the full control effect; nearly all actives have a fitted effect of over 60% in size
Procedure, shortened: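 CellTiter Glo luminescence measured cytotoxicity after 72 h at 37C in uninfected Vero 766 cells, plated at 1000 cells/well. Compounds were applied in an 11-point series. Wells without cells defined 100% inhibition.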

[3] = qHTS for inhibitors of Wild type Zika virus screened against the NCATS CANVASS Library (AID 1347396);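 also: ATP luminescence of surviving cells so rescue from viral cell killing; series mostly up to about 46 µM; % is scaled to controls: 0 for no effect and ±100 for the full control effect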
Procedure, shortened: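 Protection against wild-type Zika cytopathic effect is measured in African green monkey Vero 766 cells exposed to an 11-point compound series. Surviving cells are quantified by CellTiter Glo luminescence after 72 h.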

[4] = Viability qHTS for inhibitors of the SERCaMP assay screened against the NCATS CANVASS Library (AID 1347400); also: series mostly up to about 92 µM; % is scaled to controls: 0 for no effect and ±100 for the full control effect; nearly all actives have a fitted effect of over 70% in size
Procedure, shortened: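 Cytotoxicity counter-screen: ATP content (CellTiter-Glo luminescence) of SH-SY5Y-GLuc SERCaMP MJH297 cells after 48 h at 37C with compounds in an 11-point qHTS series.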

[5] = qHTS for inhibitors of ER calcium dysfunction: SERCaMP assay screened against the NCATS CANVASS Library (AID 1347393);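 also: series mostly up to about 77 µM; % is scaled to controls: 0 for no effect and ±100 for the full control effect; lower secreted reporter signal means inhibitor of ER calcium depletion; nearly all actives have a fitted effect of over 40% in size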
Procedure, shortened: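 SH-SY5Y GLuc-SERCaMP, 1000 cells/well, 4 h attach; cpd 16 h, 37C/5% CO2; thapsigargin (added as 6x 600 nM) 4 h; coelenterazine; luminescence. Reduced reporter release = ER Ca stabilization.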

[6] = Redox Reaction Profiling qHTS: Assay Interference Panel against the NCATS CANVASS Library (AID 1347401);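 also: 100% = activation by 2 µM chloranil control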
Procedure, shortened: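 Compounds in 11-point series incubated with 5 uM resazurin and 200 uM DTT in 50 mM HEPES pH 7.3, 50 mM NaCl. Resorufin fluorescence (Ex 525/Em 598) read before and after 15 min in the dark.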

[7] = qHTS to identify inhibitors of the type 1 interferon - major histocompatibility complex class I in skeletal muscle: primary screen against the NCATS Mechanism Interrogation Plate v5.0 (MIPE) Libary (AID 1347411);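 also: plate controls were vehicle for no effect and reference inhibitor for full effect; nearly all actives have a fitted effect of over 65% in size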
Procedure, shortened: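 Cells were genome-edited human myoblasts carrying a HiBit tag on endogenous HLA-B. They were treated with IFN-beta (4.0 ng/ml) and titrated compounds (top 46 uM) for 24 hrs before lytic HiBiT detection.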

[8] = Cell Viability qHTS for small molecule stabilizers of the endoplasmic reticulum resident proteome (AID 1508629); settings: cell viability counter-screen, 100 nM thapsigargin for final 4 h;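 also: human SH-SY5Y neuroblastoma cells carrying the GLuc-SERCaMP reporter; compound exposure about 46 h in total before the viability read; % is scaled to controls: 0 for no effect and ±100 for the full control effect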
[9] = qHTS to identify inhibitors of the type 1 interferon - major histocompatibility complex class I in skeletal muscle: primary screen against the NCATS LOPAC collection (AID 1347405);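 also: lytic HiBiT luminescence reporting HLA-B protein level; % is scaled to controls: 0 for no effect and ±100 for the full control effect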
Procedure, shortened: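 Cells: C25cl48 human myoblasts, HiBiT-tagged HLA-B*08:01, stimulated with IFN-beta 4.0 ng/ml. Compounds are titrated 1:4.3 over 7 points from 46 uM final and incubated 24 hrs; endogenous MHC class I is quantified by HiBiT lytic luminescence.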

[10] = qHTS for inhibitors of adenylyl cyclases using a fission yeast platform: a pilot screen against the NCATS LOPAC library (AID 1347410);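 also: plate controls were DMSO vehicle for no effect and DPI positive control for full effect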
Procedure, shortened: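 GFP from fbp1-GFP reporter, read by Acumen laser cytometry, indicates AC inhibition in fission yeast expressing AC9, GNAS and PDE4D2. Cells grown 18 h in the dark at 30C with compounds, final up to 57 uM.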

[11] = Validation qHTS assay for inhibitors of Activation Induced Cytidine Deaminase (AID): UDG Counterscreen signal (AID 1347427); also: 0% is about no effect
Procedure, shortened: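 Counterscreen read of UDG activity (2 U/mL, 4/3x) in the FRET deamination format with AID (1 uM, 4/3x), DJC20/DJC23 substrates (250 nM, 4x), 4 h at room temperature. NaOH stop, fluorescence at 560 ex/665 em.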

[12] = molecular target: Single-stranded DNA cytosine deaminase (Homo sapiens) (UniProt Q9GZX7); test: Validation qHTS assay for inhibitors of Activation Induced Cytidine Deaminase (AID): AID signal (AID 1347429); also: % is scaled to controls: 0 for no effect and ±100 for the full control effect
Procedure, shortened: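 In this coupled qHTS, AID deaminates a FRET-labelled ssDNA substrate in the presence of UDG over 4 hr at room temperature. Compounds span up to 114 uM final.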

[13] = Primary qHTS for inhibitors of La Crosse Virus (LACV) - induced cell death in SH-SY5Y cells (AID 1508616);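 also: top concentration of the series differs between compounds; 0% = infected DMSO wells and 100% = uninfected DMSO wells; higher means more rescue of cells from virus-induced death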
Procedure, shortened: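 Readout was luminescence from ATPLite 1step added after a 6-day LACV infection (0.01 MOI) of SH-SY5Y cells that had received pin-transferred compound 24 hr after seeding.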

[14] = molecular target: Calcium and integrin-binding protein 1 (Homo sapiens) (UniProt Q99828); test: Validation qHTS for Identification of Calcium Integrin Binding protein 1 (CIB1) Competitor (AID 1508618); also: % is scaled to controls: 0 for no effect and ±100 for the full control effect
Procedure, shortened: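 Displacement of FITC-alphaIIb peptide (100 nM) from CIB1-GST (1 uM) is monitored by polarization in quantitative HTS format; buffer carries 5 mM CaCl2 and 125 mM NaCl at pH 7.4, incubations are at room temperature.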

[15] = Primary qHTS for small molecule stabilizers of the endoplasmic reticulum resident proteome: Secreted ER Calcium Modulated Protein (SERCaMP) assay (AID 1508630); also: % is scaled to controls: 0 for no effect and ±100 for the full control effect
Procedure, shortened: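 GLuc-SERCaMP-expressing SH-SY5Y cells, pretreated 16 h with compound, are challenged with thapsigargin to empty ER calcium stores; after 4 h, coelenterazine is added directly to the medium and luminescence is imaged.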

[16] = molecular target: Papain (Carica papaya) (UniProt P00784); test: Primary qHTS assay for inhibitors of the protease papain (AID 1645873)
Papain (Carica papaya), sequence (P00784 whole entry, looked up): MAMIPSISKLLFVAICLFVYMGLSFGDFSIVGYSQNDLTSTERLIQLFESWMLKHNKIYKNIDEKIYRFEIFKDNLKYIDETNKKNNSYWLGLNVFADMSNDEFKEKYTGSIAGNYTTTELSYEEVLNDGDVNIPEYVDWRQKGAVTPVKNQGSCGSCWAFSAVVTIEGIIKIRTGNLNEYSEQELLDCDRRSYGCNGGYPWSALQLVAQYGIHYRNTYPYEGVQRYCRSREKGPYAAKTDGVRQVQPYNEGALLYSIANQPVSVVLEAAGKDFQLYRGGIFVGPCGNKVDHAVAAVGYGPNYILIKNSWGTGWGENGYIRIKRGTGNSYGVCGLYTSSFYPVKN

Calcium and integrin-binding protein 1 (Homo sapiens), sequence (Q99828 whole entry, looked up): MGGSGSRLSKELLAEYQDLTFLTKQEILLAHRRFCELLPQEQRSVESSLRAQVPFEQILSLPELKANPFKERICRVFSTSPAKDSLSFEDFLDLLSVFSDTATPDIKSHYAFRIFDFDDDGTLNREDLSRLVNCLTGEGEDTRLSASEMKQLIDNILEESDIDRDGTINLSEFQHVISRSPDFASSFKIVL
Single-stranded DNA cytosine deaminase (Homo sapiens), sequence (Q9GZX7 whole entry, looked up): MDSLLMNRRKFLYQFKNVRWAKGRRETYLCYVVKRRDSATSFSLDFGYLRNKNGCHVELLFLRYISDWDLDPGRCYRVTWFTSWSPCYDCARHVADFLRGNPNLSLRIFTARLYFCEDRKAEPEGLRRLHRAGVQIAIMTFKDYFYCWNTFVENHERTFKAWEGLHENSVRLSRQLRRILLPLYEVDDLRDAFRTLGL

CC(=O)NCCc1c[nH]c2ccc(O)cc12
inactive: outcome [1] | outcome [2] | outcome [3] | outcome [4]

O=C(O)Cc1c[nH]c2ccc(O)cc12
inactive: outcome [1] | outcome [5] | outcome [2] | outcome [3] | outcome [4] | outcome [6]

CC1=C(/C=C/C(C)=C/C=C/C(C)=C\C(=O)O)C(C)(C)CCC1
inactive: outcome [7]

CCCc1c(OCCCOc2ccc(OCC(=O)O)cc2)ccc(C(C)=O)c1O
inactive: outcome [7]

COc1cc(/C=C(\C#N)C(=O)c2ccc(O)c(O)c2)cc(I)c1O
inactive: max response [8] 17.8%

Cc1nc2c(OCc3ccccc3)cccn2c1CC#N
inactive: Potency [9] | outcome [10] | Potency [11] | Potency [12] | Potency [13] | Potency [14] | Potency [15] | Potency [16]

CC(C)Cn1c(=O)n(C)c(=O)c2[nH]cnc21
inactive: Potency [9] | outcome [10] | Potency [11] | Potency [12] | Potency [13] | Potency [14] | Potency [15] | Potency [16]

CC1CCN=C(N)S1 (stereo not given)
inactive: Potency [9] | outcome [10] | Potency [11] | Potency [12] | Potency [13] | Potency [14] | Potency [15] | Potency [16]

CC1CCN(CC[C@H]2CCCN2S(=O)(=O)c2cccc(O)c2)CC1
inactive: Potency [9] | outcome [10] | Potency [11] | Potency [12] | Potency [13] | Potency [14] | Potency [15] | Potency [16]

CC(C)(C)NCC(O)COc1cccc2[nH]c(=O)[nH]c12 (stereo not given)
inactive: Potency [9] | outcome [10] | Potency [11] | Potency [12] | Potency [13] | Potency [14] | Potency [15] | Potency [16]

NC(N)=NC(N)=Nc1cccc(Cl)c1
inactive: Potency [9] | outcome [10] | Potency [11] | Potency [12] | Potency [13] | Potency [14] | Potency [15] | Potency [16]

CC1CNCCN1S(=O)(=O)c1cccc2cnccc12 (stereo not given)
inactive: Potency [9] | outcome [10] | Potency [11] | Potency [12] | Potency [13] | Potency [14] | Potency [15] | Potency [16]

COc1ccccc1N1CCN(CCCNc2c(C)c(=O)n(C)c(=O)n2C)CC1
inactive: Potency [9] | outcome [10] | Potency [11] | Potency [12] | Potency [13] | Potency [14] | Potency [15] | Potency [16]

COc1ccc(-c2ccc(N)[n+](CCCC(=O)O)n2)cc1
inactive: Potency [9] | outcome [10] | Potency [11] | Potency [12] | Potency [13] | Potency [14] | Potency [15] | Potency [16]

CN(C)C(=O)/N=N/C(=O)N(C)C
inactive: Potency [9] | outcome [10] | Potency [11] | Potency [12] | Potency [13] | Potency [14] | Potency [15] | Potency [16]

COc1cc(C(O)C(=O)O)ccc1O (stereo not given)
inactive: Potency [9] | outcome [10] | Potency [11] | Potency [12] | Potency [13] | Potency [14] | Potency [15] | Potency [16]

[Li+]
inactive: Potency [9] | outcome [10] | Potency [11] | Potency [12] | Potency [13] | Potency [14] | Potency [15] | Potency [16]

CNCCc1cnc(CCC(c2ccccc2)c2ccccc2)[nH]1
inactive: Potency [9] | outcome [10] | Potency [11] | Potency [12] | Potency [13] | Potency [14] | Potency [15] | Potency [16]

C[C@@H](NCCc1ccc(O)cc1)[C@@H](O)c1ccc(O)cc1
inactive: Potency [9] | outcome [10] | Potency [11] | Potency [12] | Potency [13] | Potency [14] | Potency [15] | Potency [16]

NC[C@@H]1O[C@H](c2ccccc2)Cc2c1ccc(O)c2O
inactive: Potency [9] | outcome [10] | Potency [11] | Potency [12] | Potency [13] | Potency [14] | Potency [15] | Potency [16]

NC(=O)c1ccccc1
inactive: Potency [9] | outcome [10] | Potency [11] | Potency [12] | Potency [13] | Potency [14] | Potency [15] | Potency [16]

Nc1ccc(CCNc2ncnc3c2ncn3C2OC(CO)C(O)C2O)cc1 (stereo not given)
inactive: Potency [9] | outcome [10] | Potency [11] | Potency [12] | Potency [13] | Potency [14] | Potency [15] | Potency [16]

O=C(O)/C=C/c1ccc(O)c(O)c1
inactive: Potency [9] | outcome [10] | Potency [11] | Potency [12] | Potency [13] | Potency [14] | Potency [15] | Potency [16]

CCC(=O)N1CCN(C(=O)c2ccccc2)CC1
inactive: Potency [9] | outcome [10] | Potency [11] | Potency [12] | Potency [13] | Potency [14] | Potency [15] | Potency [16]

Nc1ncnc2c1ncn2C1CCCC1
inactive: Potency [9] | outcome [10] | Potency [11] | Potency [12] | Potency [13] | Potency [14] | Potency [15] | Potency [16]

O=[N+]([O-])c1cccc2cn[nH]c12
inactive: Potency [9] | outcome [10] | Potency [11] | Potency [12] | Potency [13] | Potency [14] | Potency [15] | Potency [16]

CC(C)(C)c1cc(/C=C(\C#N)C(N)=S)cc(C(C)(C)C)c1O
inactive: Potency [9] | outcome [10] | Potency [11] | Potency [12] | Potency [13] | Potency [14] | Potency [15] | Potency [16]

CCCOC(=O)c1c(-c2ccccc2)nc(CC)c(C(=O)SCC)c1CCC
inactive: Potency [9] | outcome [10] | Potency [11] | Potency [12] | Potency [13] | Potency [14] | Potency [15] | Potency [16]

CN[C@H](CC(=O)O)C(=O)O
inactive: Potency [9] | outcome [10] | Potency [11] | Potency [12] | Potency [13] | Potency [14] | Potency [15] | Potency [16]
